# Assays:
# Assay in all cases: PBM binding z-score (relative to random genomic background probes); higher = stronger binding; sequences stand for … in GC…GCGATTGACAGCGTAGAATGAAGG
# [1] = tested on: FXR:RXRa (NR concentration 270 nM, RXRa partner concentration 90 nM)
# Summary of the method: (§1)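 Probes were double-stranded and carried 34-nt variable regions with direct-repeat seeds, single-nucleotide variants, half-site ablations and random human genomic background sequences, printed on custom Agilent 4×180K protein-binding microarrays. Arrays were incubated 1 h with ligand-free nuclear receptor dimers in PBS pH 7.4, 2% milk, 0.02% Triton X-100, 1 mM DTT, 0.2 mg/mL BSA and 0.4 mg/ml salmon testes DNA. Antibodies against each partner (one per run) detected binding, and scanned fluorescence was regression-normalized. Binding z-scores use the random background probes as reference.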
# [2] = tested on: LXRa:RXRa (NR concentration 270 nM, RXRa partner concentration 90 nM)
# Summary of the method: as §1
# [3] = tested on: LXRa homodimer (NR concentration 270 nM)
# Summary of the method: as §1
# [4] = tested on: LXRb:RXRa (NR concentration 270 nM, RXRa partner concentration 90 nM)
# Summary of the method: as §1
# [5] = tested on: LXRb homodimer (NR concentration 270 nM)
# Summary of the method: as §1
# [6] = tested on: PPARa:RXRa (NR concentration 270 nM, RXRa partner concentration 90 nM)
# Summary of the method: as §1
# [7] = tested on: PPARg:RXRa (NR concentration 180 nM, RXRa partner concentration 90 nM)
# Summary of the method: as §1
# [8] = tested on: PPARg:RXRa 270nM:90nM, anti-RXR (NR concentration 270 nM, RXRa partner concentration 90 nM)
# Summary of the method: as §1
# [9] = tested on: PPARg:RXRa 30nM:10nM, anti-RXR (NR concentration 30 nM, RXRa partner concentration 10 nM)
# Summary of the method: as §1
# [10] = tested on: PPARg:RXRa 90nM:30nM, anti-RXR (NR concentration 90 nM, RXRa partner concentration 30 nM)
# Summary of the method: as §1
# [11] = tested on: PPARg:RXRa DBDmut IVT, anti-RXR (DBD mutation: RXRa K156A/R161A, NR concentration 270 nM, RXRa partner concentration 90 nM)
# Summary of the method: as §1
# [12] = tested on: PPARg:RXRa IVT, anti-PPARg (NR concentration 270 nM, RXRa partner concentration 90 nM)
# Summary of the method: as §1
# [13] = tested on: PPARg DBDmut:RXRa IVT, anti-PPARg (DBD mutation: PPARg1 K132A/R137A, NR concentration 270 nM, RXRa partner concentration 90 nM)
# Summary of the method: as §1
# [14] = tested on: PPARg DBDmut IVT, anti-PPARg (DBD mutation: PPARg1 K132A/R137A, NR concentration 270 nM)
# Summary of the method: as §1
# [15] = tested on: PPARg homodimer (NR concentration 180 nM)
# Summary of the method: as §1
# [16] = tested on: PXR:RXRa (NR concentration 270 nM, RXRa partner concentration 90 nM)
# Summary of the method: as §1
# [17] = tested on: PXR homodimer (NR concentration 270 nM)
# Summary of the method: as §1
# [18] = tested on: RARa:RXR (NR concentration 270 nM, RXRa partner concentration 90 nM)
# Summary of the method: as §1
# [19] = tested on: RARa homodimer (NR concentration 270 nM)
# Summary of the method: as §1
# [20] = tested on: RARb:RXRa (NR concentration 270 nM, RXRa partner concentration 90 nM)
# Summary of the method: as §1
Sequence,PBM binding z-score [1],PBM binding z-score [2],PBM binding z-score [3],PBM binding z-score [4],PBM binding z-score [5],PBM binding z-score [6],PBM binding z-score [7],PBM binding z-score [8],PBM binding z-score [9],PBM binding z-score [10],PBM binding z-score [11],PBM binding z-score [12],PBM binding z-score [13],PBM binding z-score [14],PBM binding z-score [15],PBM binding z-score [16],PBM binding z-score [17],PBM binding z-score [18],PBM binding z-score [19],PBM binding z-score [20]
CTCGAAAGGTCGTGCTCAGGTGAGTATACCAAAC,5.37,4.02,0.432,3.45,0.379,4.99,2.62,3.65,0.746,2.23,0.806,1.92,0.159,0.522,2.26,3.47,-0.155,4.39,0.399,3.9
CCGACTGGGGCAGGGTTACCATAACGCACAGCCA,0.198,0.487,-0.443,0.866,-0.609,1.41,1.77,1.98,0.254,1.44,1.51,2.47,-0.73,-1.24,0.145,0.395,-0.445,0.895,-0.407,0.803
AGTCAAAGTTCATCTAGGTAACCTAAGATATGCT,6.25,6.2,6.02,4.02,2,4.99,6.33,6.35,3.52,5.54,0.989,3.71,1.38,1.29,3.22,5.34,6.67,3.84,1.21,4.88
CTCGAGAGGTCGTGCTCAGGTGAGTATACCAAAC,3.66,2.94,-0.247,3.32,-0.109,4.28,1.58,2.21,0.228,1.11,0.51,1.53,-0.297,-0.226,0.544,3.09,0.214,3.6,-0.876,2.79
TCATATAGGTAAATGCTAGGTGAAACTCCGATCT,1,0.883,0.327,0.756,-0.00744,1.4,0.976,2.12,4.01,2.96,4.38,2.75,0.957,1.1,0.711,0.57,0.499,0.959,0.953,0.548
AGAATGAGGTTATTAAGATCAGGGGATTGCGGTC,1.52,1.31,0.0189,1.18,-0.0318,2.51,1.47,1.87,0.612,1.08,2.94,2.52,0.849,0.535,0.326,1.14,0.713,1.15,0.826,1.34
CCTCGAAGGACAACAGGAGGTCAGAGCTGCCAGA,0.962,1.97,1.73,1.5,-0.405,2.05,0.581,0.229,-0.343,-0.119,-0.42,0.185,-0.412,-0.537,1.76,1.94,0.545,2.37,0.491,3.06
CAAAGTAGGTCACAGAGGTCAAAGTCCGTGCGTA,7.06,6.7,7.7,6.5,2.52,6.75,10.4,8.33,7.56,8.58,8.54,8.94,1.99,2.62,4.88,6.71,10.8,7.4,2.67,5.14
CCGACAGGGGCATAAGGTTACCATAAGCCAGCCC,0.857,2.05,-0.0589,1.1,-1.11,1.9,1.11,0.825,-0.159,0.389,-0.166,0.15,-1.21,-1.04,0.637,0.688,-0.195,1.93,-0.124,2.11
ATCGAAAGGTCGGCGAGGTGAGTATACACCGTTT,3.23,2.52,-0.167,1.9,0.199,3.76,1.57,2.25,0.34,1.11,-0.166,1.39,0.74,0.0118,0.989,2.25,-0.157,2.77,-0.0319,3.5
AGTCAAAGTTCACTAGGGAACGTAAGATTCAGCT,5.18,5.47,2.42,3.27,0.67,4.19,6.45,6.13,3.52,5.22,0.937,3.63,0.753,0.755,2.24,3.94,2.56,2.71,0.63,4.57
CTCGAAAGGTCGTGCTCAGGTGAGTAGACCAAAC,5.65,3.86,-0.195,3.08,0.0468,4.81,2.71,3.96,0.899,2.88,0.641,1.86,1.76,0.659,3.39,3.11,-0.191,4.48,-0.171,3.91
TATAGTTGGTCAAAGGTCACACACTCGAAATGCG,5.81,6.08,3.62,5.5,2.11,6.7,11.4,9.75,9.43,10.9,2.28,6.4,1.87,3.69,4.52,6.04,1.29,6.91,2.66,5.04
TCTAGTAGATCAGCAGGTTAAGAAAGCTGGCCAA,0.258,0.127,-0.552,0.373,-0.762,0.734,-0.257,1.37,2.66,2.06,1.99,0.125,-0.189,-1.02,0.292,0.255,-0.699,0.387,-0.353,0.266
GCTAGCAGGCCATTTGGGCCACTCAATGACGGGC,-0.514,-0.935,-0.951,-1.27,-1.17,-0.573,0.102,-0.789,-0.989,-1.19,0.571,0.308,-1.6,-2.1,-1.14,-0.943,-1.18,-1.05,-0.661,-0.143

# Source: the supplement of paper PMC6555819
